Data as given in PubChem BioAssay (NCI).
Compounds without any hit were thinned out: in the full panel of roughly 79,000, 15% have a hit. Unmarked numbers belong to inactive results. Rule as the data show it: active = growth inhibition above about 70%; inactive = the rest.

Assay: NCI Yeast Anticancer Drug Screen. Data for the rad50 strain (AID 155);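 also: 0% = growth of vehicle-only cultures of the same strain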
Settings: S. cerevisiae rad50 strain growth inhibition; at 50.0 µM; active compounds read high
Summary of the method: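 DNA repair mutant yeast, compound exposure, growth read-out; inhibition is taken relative to vehicle.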

SMILES	growth inhibition [%]
NS(=O)(=O)c1ccc(NC(=S)/N=C\c2c(O)[nH]c(=O)[nH]c2=O)cc1	-13
COc1ccc2c(c1)C(C)(C(N)=O)CCC2 (stereo not drawn)	3.25
COc1c2occc2c(Br)c2ccc(=O)oc12	13
COC(=O)C1N=CSCC1(C)O (stereo not drawn)	-4.8
CC(=O)OCC1OC(n2cc(CBr)nn2)C(OC(C)=O)C(OC(C)=O)C1OC(C)=O (stereo not drawn)	0.3
CCOC(=O)/C(=C(/N)C1OC(COC(c2ccccc2)(c2ccccc2)c2ccccc2)C2OC(C)(C)OC12)C1CC(=O)N(C)C1=O (stereo not drawn)	-4.35
COc1ccc(C(O)c2ccc(C)cc2)cc1 (stereo not drawn)	-14.1
CN=S(=O)(OCCCCOS(=O)(=NC)c1ccc(C)cc1)c1ccc(C)cc1 (stereo not drawn)	10.6
